Source: PubChem BioAssay (National Center for Advancing Translational Sciences (NCATS))
In the library only some 8.5% were active in any assay of this set; here they are far more common.
Coupling enz: coupling enzyme interference in Giardia aldolase counter-screen; coupling enzyme system counterscreen, AmpLite Red fluorescence; activity change, negative = inhibition, % at 58.2 µM, hits read low; hit rate 0.67% among 290,000; AID 2472; in the data active = activity change below about -30%
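Counterscreen of the coupled detection system alone, without aldolase: glyceraldehyde-3-phosphate coupling enzymes plus AmpLite Red readout. Compounds at 57.5 uM final, 10 min RT preincubation, 20 min RT reaction, fluorescence 525/598 nm.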
Sfp inh: Sfp phosphopantetheinyl transferase inhibition. Potency, µM, actives largely listed as inhibitors. hit rate 3.5% among 310,000. AID 1490. Biochemical Sfp PPTase activity, qHTS. Q9F4F7;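 also: the enzyme is Sfp with the accession as filed and its product quenches rhodamine fluorescence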
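Buffer: 50 mM Hepes-Na pH 7.6, 10 mM MgCl2, 0.01% Nonidet P-40, 0.01% BSA. Enzyme 15 nM, pre-exposed to compound 15 min; substrates then added and fluorescence change tracked over 30 min.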
ALDH1A1 block: ALDH1A1 (human) enzyme inhibition; AID 1030; Purified ALDH1A1, NADH fluorescence, propionaldehyde substrate; Potency, µM (titrated, usually from 75.3 µM), usual class: inhibitors; hit rate 7.3% among 220,000; P00352; active = well fitted inhibition curve with a large enough effect, not every such curve was filed as active; inconclusive = small, poorly fitted or top-dose-only effect, or another doubt; inactive = no such curve, though single readings can be large or run the other way
Target sequence (P00352 whole entry, looked up): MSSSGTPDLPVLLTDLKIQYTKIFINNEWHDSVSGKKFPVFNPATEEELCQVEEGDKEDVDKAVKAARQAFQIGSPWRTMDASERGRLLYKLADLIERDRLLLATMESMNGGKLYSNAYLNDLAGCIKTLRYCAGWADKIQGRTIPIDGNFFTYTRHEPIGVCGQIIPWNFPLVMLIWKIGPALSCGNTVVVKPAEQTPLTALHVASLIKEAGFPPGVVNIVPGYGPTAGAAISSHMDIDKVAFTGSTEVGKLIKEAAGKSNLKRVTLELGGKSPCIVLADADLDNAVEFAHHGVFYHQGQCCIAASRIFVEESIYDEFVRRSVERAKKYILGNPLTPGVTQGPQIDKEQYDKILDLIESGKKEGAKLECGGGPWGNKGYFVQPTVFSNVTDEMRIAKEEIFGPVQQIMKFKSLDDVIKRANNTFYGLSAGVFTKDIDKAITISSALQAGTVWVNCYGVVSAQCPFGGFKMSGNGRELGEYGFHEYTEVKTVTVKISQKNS
KDM4E inh: blocks human JMJD2E demethylase activity | B2RXH2 | JMJD2E catalytic domain, FDH-coupled NADH fluorescence (FDH is formaldehyde dehydrogenase) | Potency, µM (series often up to 57.1 µM), most hits filed as inhibitors | hit rate 1.6% among 230,000; active = well fitted inhibition curve with a large enough effect, not every such curve was filed as active; inconclusive = small, poorly fitted or top-dose-only effect, or another doubt; inactive = no such curve, though single readings can be large or run the other way; also: nearly all actives have a fitted effect of over 50% in size
NPSR antagonist: neuropeptide S receptor (human) antagonism, cAMP; Q6W5P4; CHO-NPSR cells, cAMP TR-FRET, antagonist mode; Potency, µM (top dose mostly 38.3 µM), most hits filed as inhibitors; hit rate 1% among 220,000; AID 1461; also: nearly all actives have a fitted effect of over 50% in size
GoLoco inh red: inhibitors of human Gai1-RGS12 GoLoco interaction (red fluorophore) | AID 880 | P63096 | Potency, µM (highest dose often 61.6 µM), actives largely listed as inhibitors | hit rate 0.44% among 230,000 | Gai1:RGS12 GoLoco peptide FP, rhodamine, 10 min; active = well fitted inhibition curve with a large enough effect, not every such curve was filed as active; inactive = no such curve, though single readings can be large or run the other way; also: nearly all actives have a fitted effect of over 30% in size
A number is an active result; – = inactive; ? = inconclusive; · = no result given; ! = a repeat was not active; [ ] = dose if it differs, or a comment. Unless noted, calls follow the shape of the dose curve; as a rule, active = well fitted curve in the direction sought with a large enough effect; inconclusive = small, poorly fitted or top-dose-only effect, or another doubt; inactive = no such curve, though single readings can be large; an effect the other way counts as inactive or inconclusive.

SMILES | Coupling enz | Sfp inh | ALDH1A1 block | KDM4E inh | NPSR antagonist | GoLoco inh red
O=S(=O)(NCC1CCN(S(=O)(=O)c2ccccc2)CC1)c1ccccc1 | – | – | 1.58µM | – | – | –
Cc1nn(CC(=O)N2CCC(C(N)=O)CC2)c(=O)c2nn(-c3ccccc3)c(C)c12 | – | – | · | · | · | ·
COc1ccccc1-n1c(SCC(=O)N2CCc3ccccc32)nc2c(c1=O)SCC2 | – | 79µM | 11µM | – | – | –
COc1ccc(C/C(C)=N/NC(=S)Nc2ccccc2)cc1 | – | ? | 22µM | – | – | –
Cc1cccc(NC(=S)NNC(=O)c2csc3c2CCC(C)C3)c1 (stereo not drawn) | – | – | 22µM | – | – | –
N=c1c(C(=O)NC2CCCCC2)cc2c(=O)n3ccccc3nc2n1CCc1ccccc1 | – | – | · | · | · | ·
CN(c1nc2c(c(=O)n(C)c(=O)n2C)n1CC(=O)c1ccccc1)C1CCCCC1 | – | – | 28µM | – | – | –
Cc1ccc(-c2nnn(CC(=O)N(Cc3ccccc3F)C(C(=O)NC3CCCC3)c3ccncc3)n2)o1 (stereo not drawn) | – | 28µM | ? | – | – | –
COc1ccc(S(=O)(=O)N2CCOCC2)cc1C(=O)N1CCCC1 | · | – | · | · | · | ·
COC(=O)C1Cc2ccccc2CN1C(=O)CCl (stereo not drawn) | – | – | 0.4µM | – | – | –
Cc1ccccc1NC(=O)C(=Cc1ccc(C(=O)O)cc1)C(=O)Nc1ccccc1C | – | – | – | – | 4µM | –
CCn1cc(C(=O)O)c(=O)c2cc(F)c(N3CCNC(C)C3)c(F)c21 (stereo not drawn) | – | – | ? | ? | – | –
O=[N+]([O-])c1ccc(Nc2c3ccccc3nc3ccccc23)cc1 | – | – | – | ? | 6.3µM | –
O=C(NCCN1CCOCC1)C1(C(F)(F)F)C/C(=C/CCO)CCCO1 (stereo not drawn) | – | – | · | · | · | ·
C=CCn1c(SCc2nc3ccccc3[nH]2)nnc1-c1ccccn1 | – | – | 6.31µM | ? | – | –
CCC/C=C1\CCCOC(C(=O)NCc2ccc(C)o2)(C(F)(F)F)C1 (stereo not drawn) | – | 50.1µM | · | · | · | ·
O=C(CCN1CCN(CCO)CC1)Nc1ccc(OCc2ccccc2)cc1 | – | – | – | – | – | –
CC(=O)OCC1=C(C(=O)O)N2C(=O)C(NC(=O)c3ccc(COc4c(C)cccc4Cl)o3)C2SC1 (stereo not drawn) | – | 63.1µM | ? | – | – | –
Cc1ccc2[nH]c(C(=O)NCCN3CCCC3)cc2c1 | – | – | · | · | · | ·
C[C@@H](CN=[N+]=[N-])CN1CC[C@H](C(C)(C)C)CCC1=O | – | – | · | · | · | ·
Oc1ccc(C23CC4CC(CC(C4)C2)C3)cc1O | – | 79µM | · | · | · | ·
O=C1CC(NCc2ccc3c(c2)OCO3)C(=O)N1CCc1ccccc1 (stereo not drawn) | – | – | 14µM | – | – | –
CNC(=S)N1CCN(c2ccc([N+](=O)[O-])cc2)CC1 | · | – | ? | – | – | –
Cc1cccn2cc(COc3ccc(-c4ccccc4)cc3)nc12 | – | 35µM | – | ? | – | –
Cc1cccc(NC(=O)[C@H](Cc2ccccc2)NC(=O)[C@@H]2Cc3ccccc3CN2)c1 | · | – | · | · | · | ·
SMILES | Coupling enz | Sfp inh | ALDH1A1 block | KDM4E inh | NPSR antagonist | GoLoco inh red
COc1ccc(C(CC(=O)O)c2ccc3c(c2)OCO3)cc1 (stereo not drawn) | – | – | · | · | · | ·
O=c1c2sc3ccccc3c2[nH]c(=S)n1CCN1CCOCC1 | – | 44.7µM | ? | ? | – | –
CC1CCCCC1NC(=O)c1cccc(NC2=NC3CS(=O)(=O)CC3S2)c1 (stereo not drawn) | – | – | · | · | · | ·
Cc1ccc(CCCC(=O)O)cc1C | · | · | –[13.5 µM] | · | · | –[14.2 µM]
CC(=O)c1ccc(-c2c(C3C4C=CCCC4(C)C(=O)N3Cc3ccccc3)ccc3ccccc23)cc1 (stereo not drawn) | – | – | · | · | · | ·
O=[N+]([O-])c1ccc(Oc2cccc3cccnc23)c([N+](=O)[O-])c1 | -42.3 | ? | ? | – | – | –
Cc1ccc(S(=O)(=O)NCC2CCC(C(=O)NCc3cccs3)CC2)cc1 (stereo not drawn) | – | – | 0.794µM | – | – | –
COC(=O)C(Cc1ccccc1)NC(=S)NC(=O)c1ccccc1 (stereo not drawn) | – | – | 8.9µM | – | – | –
CCCn1c(SCC(=O)c2ccc3c(c2)NC(=O)CO3)nc2ccccc21 | – | – | 3.2µM | – | – | –
